Results reported in PubChem BioAssay AID624330 (Southern Research Specialized Biocontainment Screening …, 2012).
Among all 340,000 compounds or so, about 2,100 (0.62%) were called active.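 How the source made its calls: active means first-screen hits whose inhibition reached a set limit at any dose in the follow-up dose series; inconclusive means inhibition above the set first-screen limit but never retested; inactive means the rest.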 A selection follows. Measured potencies and affinities stand elsewhere.

Each compound was assayed against Rac GTPase-activating protein 1 (Homo sapiens) (UniProt Q9H0H5) (assay: MgcRacGAP GTPase-activating activity inhibitors, confirmation, biochemical, ADP Hunter fluorescence, primary and confirmatory (AID 624330;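 further: fluorescence reports GDP produced by GAP-driven GTP hydrolysis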)). Details: MgcRacGAP-stimulated Rac1 GTP hydrolysis, at 30 µM, stronger effect = higher value, GST-tagged Rac1 F28L mutant substrate.
Chain of Rac GTPase-activating protein 1 (Homo sapiens) (Q9H0H5 whole entry, looked up): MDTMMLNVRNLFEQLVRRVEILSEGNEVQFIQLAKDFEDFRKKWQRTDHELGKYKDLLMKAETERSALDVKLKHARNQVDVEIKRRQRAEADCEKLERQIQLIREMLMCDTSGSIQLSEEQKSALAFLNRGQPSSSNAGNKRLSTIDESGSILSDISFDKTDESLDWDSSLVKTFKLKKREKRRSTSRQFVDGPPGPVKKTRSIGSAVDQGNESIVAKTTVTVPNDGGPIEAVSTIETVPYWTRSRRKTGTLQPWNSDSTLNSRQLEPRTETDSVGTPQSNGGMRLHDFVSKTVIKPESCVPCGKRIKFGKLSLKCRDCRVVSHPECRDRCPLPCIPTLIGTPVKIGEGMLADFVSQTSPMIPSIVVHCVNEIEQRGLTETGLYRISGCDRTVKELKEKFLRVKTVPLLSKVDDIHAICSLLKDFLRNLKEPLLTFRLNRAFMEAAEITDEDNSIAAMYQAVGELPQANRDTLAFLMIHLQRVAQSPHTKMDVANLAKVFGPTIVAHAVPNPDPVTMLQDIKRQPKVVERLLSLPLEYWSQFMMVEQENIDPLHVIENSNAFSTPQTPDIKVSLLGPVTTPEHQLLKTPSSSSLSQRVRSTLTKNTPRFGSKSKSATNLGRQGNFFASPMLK

inhibition, inactive:
CSc1cccc(NC(=O)COC(=O)C2CCN(S(=O)(=O)c3ccccc3)CC2)c1 3.95%
CC[C@H]1CN2CCc3cc(OC)c(OC)cc3[C@@H]2C[C@@H]1C[C@H]1NCCc2cc(OC)c(OC)cc21 -1.46%
CC[C@H]1CN2CCc3cc(OC)c(OC)cc3C2C[C@@H]1C[C@H]1NCCc2cc(OC)c(OC)cc21 (some centres undefined) 5.06%
Cc1ccc(NC(=S)N=Nc2c(O)[nH]c3ccccc23)cc1 9.95%
COc1ccc(NC(=S)N=Nc2c(O)[nH]c3ccccc23)cc1 19.4%
Oc1cccc(NC(=S)N=Nc2c(O)[nH]c3ccc(Br)cc23)c1 21.1%
Oc1[nH]c2ccc(Br)cc2c1N=NC(=S)Nc1ccc(F)cc1 2.02%
CC(=O)n1cc(/C=N/NC(=O)c2ccc([N+](=O)[O-])cc2)c2ccccc21 7.25%
CCOC(=O)c1ccc(NC(=S)N(CCCN2CCCC(C)C2)Cc2ccco2)cc1 (centres undefined) 3.37%
Cc1ccc(-c2cc3c(nn2)-c2ccccc2C3=O)cc1 11.8%
CC1CCC2(CC1)NC(=O)N(CC(=O)Nc1cccc(S(=O)(=O)N3CCCC3)c1)C2=O (centres undefined) 4.59%
CCOc1ccc(-n2nc(C(=O)NC3CCCCC3)c3ccccc3c2=O)cc1 -4.66%
Nc1nc(N)c2nc(-c3ccccc3)c(N)nc2n1 4.54%
Nc1[nH]c(=S)nc2nc(-c3ccccc3)c(-c3ccccc3)nc12 9.86%
COCC1CCCCC1OS(N)(=O)=O (centres undefined) 10.2%
Nc1ccc(Cc2ccc(N)c(C(=O)O)c2)cc1C(=O)O 7.39%
Nc1ccc(Cc2ccc(N)c(O)c2)cc1O -7.75%
N#Cc1cc(C(=O)Cc2ccccc2)c[nH]1 -3.54%
COc1cccc(C(=O)C2CCCN(C(=O)c3ccc(C#CC(C)(C)O)cc3)C2)c1 (centres undefined) 1.51%
COc1ccc(C(=O)N2c3ccccc3CC2C)cc1OC (centres undefined) 3.63%
O=C(c1ccc(F)cc1)N1CCN(C2CCC(c3ccccc3)CC2)CC1 (centres undefined) 12.1%
COc1cc(OC)cc(C(=O)N2CCN(C3CCCCC3)CC2)c1 19.9%
O=C(c1ccc(F)cc1)N1CCC(N2CCCCCC2)CC1 11%
O=C(c1ccc([N+](=O)[O-])cc1)N1CCCC1 13.8%
COc1cccc(C(=O)N2CCN(C3CCC(c4ccccc4)CC3)CC2)c1 (centres undefined) 14.9%
CC1CCCC(N2CCN(C(=O)c3ccc(F)cc3)CC2)C1 (centres undefined) 19.6%
O=C(c1ccccc1)N1CCN(C2CCCCC2)CC1 44.8%
O=C(c1ccccc1)N1CCN(C2CCCCCC2)CC1 25.4%
COc1ccc(-n2c(SC3CCOC3=O)nc3ccccc3c2=O)cc1OC (centres undefined) 7.23%
FC(F)(F)c1cccc(N2CCN(C3CC4CCC3C4)CC2)c1 (centres undefined) -3.5%
CC(C(=O)NCCN1CCOCC1)(c1ccccc1)c1ccccc1 9.67%
CCN(Cc1cc(OC)c(OC)c(OC)c1)C(=S)Nc1cccc(SC)c1 8.44%
COc1ccccc1CNS(=O)(=O)c1cc(C(=O)NCC2CCCO2)c(Cl)cc1Cl (centres undefined) 4.61%
O=C(c1nc[nH]c1C(=O)N1CCN(c2ccccc2)CC1)N1CCN(c2ccccc2)CC1 8.08%
CN(CC(=O)Nc1ccccc1C(F)(F)F)C(=O)COc1cccnc1[N+](=O)[O-] 2.02%
C/C(=N\NC(=O)c1ccc(Cl)cc1)c1ccccn1 -1.19%
Cc1sc2ncnc(N3CCC(C(=O)Nc4ccc(S(N)(=O)=O)cc4)CC3)c2c1C 6.51%
O=C(c1cccc(F)c1)N1CCC(N2CCCCCC2)CC1 27%
CC1CCCC(N2CCN(C(=O)c3cccc(F)c3)CC2)C1 (centres undefined) 13.7%
CC(C)Oc1ccc(CNC(=O)c2cc(S(=O)(=O)N3CCOCC3)cn2C)cc1 7.69%
Cc1ccc2c(CC(=O)OCc3csc(C)n3)coc2c1 3%
Cc1ccc2c(CC(=O)O)coc2c1 -1.54%
COc1ccc(CN2CCN(C(=O)c3cc(-c4cccnc4)nc4ccc(Cl)cc34)CC2)c(OC)c1OC 0.91%
CCCn1c(=O)c2c(C(F)(F)F)cc(-c3ccco3)nc2n(CCC)c1=O 6.17%
C/C(CC(=O)Nc1ccc([N+](=O)[O-])cc1)=N\NC(=O)c1ccccc1O 3.2%
COc1cc(NC(=O)C/C(C)=N/NC(=O)C(OC)c2ccccc2)c(OC)cc1Cl (centres undefined) 15.9%
COC(C(=O)N/N=C(\C)CC(=O)Nc1ccc(Cl)cc1C)c1ccccc1 (centres undefined) 0.47%
C/C(CC(=O)Nc1ccc(N(C)C)cc1)=N\NC(=O)c1cnccn1 25.8%
C/C(CC(=O)Nc1ccc(N(C)C)cc1)=N\NC(=O)c1ccc(C(C)(C)C)cc1 14.2%
C/C(CC(=O)Nc1ccc(N(C)C)cc1)=N\NC(=O)c1ccc(Cl)cc1 21.2%
C/C(CC(=O)Nc1ccc(N(C)C)cc1)=N\NC(=O)c1ccccn1 16.9%
C/C(CC(=O)Nc1ccc([N+](=O)[O-])cc1)=N\NC(=O)c1ccccc1[N+](=O)[O-] 7.35%
CC1(C)CC(=O)C2=C(C1)C(c1cn(-c3ccccc3)nc1-c1ccccc1)C(C#N)=C(N)O2 (centres undefined) 2.04%
Cc1cc(Br)cc(C)c1NC(=S)NC(=O)CC(C)C 7.74%
NC(N)=NS(=O)(=O)c1ccc(N/C=C/C(=O)c2ccc(Cl)c(Cl)c2)cc1 6.29%
COC(=O)[C@H](CCSC)NC(=O)Cn1cnc2c(OCc3ccccc3)ncnc21 5.04%
COc1ccc(OCC(=O)NNC(=O)c2ccc3c(=O)n4c(nc3c2)CCC4)cc1 8.67%
COc1ccc(S(=O)(=O)N2CCN(C(=O)c3ccco3)CC2)c(C)c1C 1.7%
O=C(O)c1cc(N2C(=O)C3C4C=CC(C4)C3C2=O)ccc1N1CCOCC1 (centres undefined) 4.85%
